An excerpt weighted towards active compounds, which were near 18% of everything screened.
HepG2 viability – qHTS for Inhibitors of TGF-b: Cytotox Counterscreen | HepG2 CAGA-GFP viability, ATP luminescence, 18 h | Potency, µM (top dose mostly 46.1 µM), for the others: top-dose activity change, negative = cytotoxicity, actives largely listed as cytotoxic | 0.76% of 410,000 active | AID 588856, 2011; note: potency is the fitted concentration of half-maximal effect
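CellTiter-Glo luminescence gave cytotoxicity after 18 hours at 37 degrees C. The cells were HepG2 CAGA-GFP in 1% FBS DMEM, stimulated with 500 pg/mL TGF-beta after compound addition. %Activity was normalised to no-cell wells (complete cell-killing) and DMSO (no toxicity), and curves were fitted and classified.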
DT40 TDP1 CPT – qHTS for Inhibitors of human tyrosyl-DNA phosphodiesterase 1 (TDP1): qHTS in cells in presence of CPT. AID 686979, 2013. chicken DT40 Tdp1-/-;hTDP1 cells + 20 nM CPT, ATP luminescence, 48 h. 12% of 420,000 active. Potency, µM (highest dose often 46.2 µM), for the others: at the top dose activity change, negative = growth inhibition, most hits filed as inhibitors; note: potency is the fitted concentration of half-maximal effect; % is set by controls: 0 for no effect and ±100 for the full control effect; nearly all actives have a fitted effect of over 55% in size
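Chicken DT40 Tdp1-/- cells complemented with human TDP1, 400 cells/well, exposed to compounds plus 20 nM camptothecin for at least 48 h at 37 C; viability read as ATP content by CellTiter-Glo luminescence.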
TGFb SMAD3 inh – qHTS for Inhibitors of TGF-b; Potency, µM (highest dose often 46.1 µM), for inactives: at the highest dose activity, negative = inhibition, most hits filed as inhibitors; HepG2 CAGA-GFP TGF-b/SMAD3 reporter, GFP fluorescence, 18 h; TGF-beta stimulated, 500 pg/mL final; AID 588855, 2011; 1.2% of 410,000 active; note: potency is the fitted concentration of half-maximal effect; % is set by controls: 0 for no effect and ±100 for the full control effect; nearly all actives have a fitted effect of over 65% in size
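First, reporter cells (HEPG2 CAGA-GFP) rested 2 h at 37 degrees C. Next, compounds were pinned in and TGF-beta added to 500 pg/mL final. After 18 h, GFP was imaged per cell and summed per well.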
DT40 TDP1 no CPT – qHTS for Inhibitors of human tyrosyl-DNA phosphodiesterase 1 (TDP1): qHTS in cells in absence of CPT. DT40 Tdp1-/- hTDP1 cells, no CPT, ATP luminescence, 48 h. Potency, µM (top dose mostly 46.2 µM), without a hit: at the top dose activity change, negative = growth inhibition, most hits filed as inhibitors. 15% of 420,000 active. AID 686978, 2013; note: potency is the fitted concentration of half-maximal effect; % is set by controls: 0 for no effect and ±100 for the full control effect; nearly all actives have a fitted effect of over 55% in size
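Growth kinetics read by CellTiter-Glo luminescence after ≥48 hr at 37 °C. Cells: DT40 Tdp1-/- stably carrying human TDP1, 400 per well, compound exposure in the absence of CPT (DMSO vehicle).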
IL1B secr inh – qHTS for Inhibitors of Inflammasome Signaling: IL-1-beta AlphaLISA Primary Screen; activity change, % at 57.5 µM; 4.7% of 360,000 active; AID 743279, 2014; THP-1 LPS/ATP IL-1B secretion, AlphaLISA, 16 h; hits give low values; in the data active = activity change below about -50%; inconclusive = mostly about -30% to -49%; note: % is set by controls: 0 for no effect and ±100 for the full control effect
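THP-1 cells pretreated 1 hr with compounds (up to 57.5 uM final), then stimulated with LPS (250 ng/mL final) plus ATP (1.25 mM final); secreted IL-1B measured by AlphaLISA after 16 hr, decreased signal indicating inhibition.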
TDP1 inh – qHTS Assay for Inhibitors of Tyrosyl-DNA Phosphodiesterase (TDP1) | AID 485290, 2010 | 0.28% of 350,000 active | recombinant TDP1, AlphaScreen DNA substrate cleavage | Tyrosyl-DNA phosphodiesterase 1 (Homo sapiens), Q9NUW8 | Potency, µM (top dose mostly 130 µM), for the others: at the top dose activity change, negative = inhibition, most hits filed as inhibitors; note: potency is the fitted concentration of half-maximal effect; % is set by controls: 0 for no effect and ±100 for the full control effect; nearly all actives have a fitted effect of over 40% in size
Target sequence (Q9NUW8 whole entry, looked up): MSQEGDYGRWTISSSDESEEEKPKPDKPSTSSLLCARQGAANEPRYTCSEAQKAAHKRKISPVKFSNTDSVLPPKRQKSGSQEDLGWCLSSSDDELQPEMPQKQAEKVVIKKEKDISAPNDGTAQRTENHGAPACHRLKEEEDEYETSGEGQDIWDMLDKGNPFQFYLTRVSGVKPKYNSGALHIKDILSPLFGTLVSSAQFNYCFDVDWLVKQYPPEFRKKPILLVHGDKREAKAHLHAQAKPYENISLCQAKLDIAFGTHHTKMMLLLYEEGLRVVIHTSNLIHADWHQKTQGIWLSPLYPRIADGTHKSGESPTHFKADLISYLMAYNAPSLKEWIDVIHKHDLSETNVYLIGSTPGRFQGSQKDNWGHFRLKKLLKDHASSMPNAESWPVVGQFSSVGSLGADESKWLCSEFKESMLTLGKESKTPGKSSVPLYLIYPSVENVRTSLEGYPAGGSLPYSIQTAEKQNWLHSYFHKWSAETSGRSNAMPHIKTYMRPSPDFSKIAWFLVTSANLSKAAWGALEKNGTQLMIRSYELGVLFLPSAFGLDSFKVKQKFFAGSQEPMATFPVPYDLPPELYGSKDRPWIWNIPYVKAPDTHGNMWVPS
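Recombinant human Tdp1 (E. coli-expressed, 1 nM final) preincubated with compounds 15 min at room temperature, then 5'-biotin/3'-phosphotyrosine-FITC DNA substrate (15 nM final) added for 5 min. AlphaScreen beads (10 ug/ml final) added 10 min; cleavage lowers signal.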
An asterisk follows results filed as active; ? = inconclusive; . = not tested or not shown; ! = not active in a repeat; [ ] = another dose, or the depositor's remark. Unless noted, calls come from the whole dose curve; as a rule, active = well fitted curve in the direction sought with a large enough effect; inconclusive = small, poorly fitted or top-dose-only effect, or another doubt; inactive = no such curve, though single readings can be large; an effect the other way counts as inactive or inconclusive.

SMILES	HepG2 viability	DT40 TDP1 CPT	TGFb SMAD3 inh	DT40 TDP1 no CPT	IL1B secr inh	TDP1 inh
Cc1sc(NC(=O)c2cc(-c3ccc(Cl)cc3)nc3ccccc23)c(C(N)=O)c1C	-1.6%	8.2µM*	-4.4%	10.3µM*	7.1	-2.0%
Cc1ccc(C)c(CN2C(=O)c3ccccc3S(=O)(=O)c3ccc(C(=O)NCCCN4CCCC(C)C4)cc32)c1 (configuration not stated)	11.2µM*	?	.	?	.	6.9%
CC(C(=O)O)N1C(=O)C2C3c4ccccc4C(c4ccccc43)[C@@H]2C1=O (some centres not stated)	-2.2%	-4.2%	-5.9%	55.7%	0.0	.
COc1cc(NC(=O)Cn2nc(C(F)(F)F)c3c2CCC3)cc(OC)c1OC	-16.5%	?	-15.7%	9.2µM*	.	-2.1%
CC(C)CC(=O)Nc1ccc([N+](=O)[O-])cc1Cl	-9.2%	2.7%	-6.6%	3.5%	-10.5	-3.6%
O=C(NCc1ccc(F)cc1)C1CCCN(c2cnccn2)C1 (configuration not stated)	4.1%	0.6%	0.0%	-14.0%	3.1	2.7%
O=S(=O)(/N=C(\Sc1ccc(Cl)cc1)c1ccccc1)c1ccccc1	-27.4%	11.6µM*	?	20.6µM*	-113.0*	7.4%
O=C(Nc1ccc2c(c1)N(S(=O)(=O)c1cccs1)CCC2)c1c(F)cccc1F	-2.3%	?	7.1%	16.4µM*	-8.3	.
Cn1[nH]c(-c2ccccc2)c(/C=N/O)c1=O	0.4%	?	-7.2%	16.4µM*	0.5	2.4%
COc1ccc(-c2c(C3C4C=CCCC4(C)C(=O)N3Cc3ccccc3)ccc3ccccc23)cc1 (configuration not stated)	0.3%	.	-13.2%	.	.	10.3%
CC(C)(C)C1CCC(=O)N(CCSc2ccccc2)CC1 (configuration not stated)	-36.5%	?	?	?	119.9	.
CN=C1S/C(=C\c2cc(C)n(-c3ccccc3F)c2C)C(=O)N1C	10.7%	14.6µM*	?	23.1µM*	-21.8	11.6%
CC(C)CN(CCCNC(=O)CN1N=C(c2ccccc2)CCC1=O)CC(C)C	-6.3%	0.6%	-22.4%	-4.3%	.	7.8%
Cc1ccc(-c2c[n+](Cc3cccc(Cl)c3)c3n2CCC3)cc1	-17.7%	0.92µM*	0.8%	0.517µM*	-81.1*	.
CCN1C(=O)/C(=C\c2ccncc2)SC1=Nc1ccc(C)c(C)c1	-55.2%	?	?	16.4µM*	-100.2*	0.0%
NC(CCC(=O)NCS(=O)(=O)O)C(=O)O (configuration not stated)	.	-24.4%	.	-12.8%	.	3.3%[56.1 µM]
CCOc1ccc(-n2c(Cc3ccccc3)nnc2SCc2nc(-c3ccccc3OC)no2)cc1	-17.4%	?	?	16.4µM*	.	6.1%
S=C(c1ccc(-c2ccc(Cl)cc2)o1)N1CCCCC1	-12.4%	?	-5.0%	?	-51.6*	7.2%
CCN(CC)CCCNc1sc(S(=O)(=O)c2ccccc2)nc1S(=O)(=O)c1ccc(Cl)cc1	-74.8%	?	?	?	.	2.3%
CCc1nc2c(OCc3ccc(C#N)cc3)cccn2c1N(C)C(=O)c1ccc(C)cc1	-0.1%	18.4µM*	27.4%	18.4µM*	-20.1	.
CC(C)c1nc2sc(C(=O)O)c(N)c2c2c1CCCC2	-11.9%	9.9%	-26.9%	-18.2%	-0.1	5.0%
Cc1ccc(NC2=C(C(=O)c3ccccc3)N(C)S(=O)(=O)c3ccccc32)cc1	-0.5%	29.1µM*	-1.6%	25.9µM*	-21.5	10.4%
Cc1cc(Br)ccc1OCCCCN1CCC(C)CC1	-34.8%	23.1µM*	?	?	?	-3.4%
COc1ccc(OCc2nnc(SCC(=O)Nc3ccccc3F)o2)cc1	11.9%	5.3%	34.5%	3.3%	11.8	.
COc1cc(-c2nc3sccn3c2Nc2c(C)cccc2C)ccc1O	-3.8%	?	.	?	.	7.3%
SMILES	HepG2 viability	DT40 TDP1 CPT	TGFb SMAD3 inh	DT40 TDP1 no CPT	IL1B secr inh	TDP1 inh
CSc1ccc(C2c3[nH]c4ccccc4c3CCN2C(=O)CCc2ccccc2)cc1 (configuration not stated)	-17.2%	-18.5%	-14.4%	-21.2%	.	5.4%
Cc1ccc2oc(-c3ccc(NC(=O)c4ccc5c(c4)OCO5)cc3)nc2c1	-1.1%	?	2.6%	?	0.6	-4.8%[56.1 µM]
O=C(NCc1ccncc1)c1ccc(Oc2ccccc2)cc1	-2.0%	14.6µM*	-13.6%	18.4µM*	-65.9*	4.8%
Cc1ccc(NC2CC(C)NC(=S)N2)cc1 (configuration not stated)	17.4%	-2.7%	-0.2%	1.3%	13.2	.
COc1cc(-c2ccc(N=C=O)c(OC)c2)ccc1N=C=O	.	.	.	.	.	22.8%
Cc1ccc(-n2ncc3c(SCc4cccnc4)ncnc32)c(C)c1	-5.8%	16.4µM*	?	11.6µM*	-12.6	4.7%
COc1cc(/C=C2/C(=O)ON=C2C)cc(Cl)c1O	-6.2%	18.4µM*	-1.2%	?	2.9	.
CCCC(=O)N1CCN(c2ccc(NC(=O)c3cccs3)cc2Cl)CC1	-5.6%	-25.2%	5.1%	-15.6%	-84.4*	-3.6%
CCOc1ncccc1C(=O)Nc1ccc(OC)c(S(=O)(=O)N2CCCCC2)c1	-16.0%	?	-14.7%	?	-0.4	1.2%
[O-][n+]1cccc2c(Br)cc(Br)c(O)c21	-9.7%	?	-2.0%	?	-62.3*	8.1%
O=C(CN(C(=O)C1CSC(=O)C1)c1cccc(F)c1)NCc1ccc2c(c1)OCO2 (configuration not stated)	-3.7%	0.9%	-13.0%	-21.7%	-16.2	9.2%
CCc1ccc2c(c1)c(=O)c(C(=O)c1ccccc1)cn2CC(=O)Nc1ccc(C)c(Cl)c1	2.5%	20.6µM*	-1.1%	11.6µM*	.	1.3%
CC(=O)c1ccc(O[C@@H]2O[C@H](CO)[C@@H](O)[C@H](O)[C@H]2O)cc1	4.4%	17.2%	5.1%	-3.0%	7.6	1.5%
NC(=S)NNc1cccc(Cl)c1	-1.3%	16.4µM*	-12.6%	14.6µM*	-4.0	4.7%

High-throughput results: PubChem, National Center for Advancing Translational Sciences (NCATS)
